According to PubChem BioAssay AID1671192 (National Center for Advancing Translational Sciences (NCATS), 2021):
Results filed as inconclusive are left out. Values without a mark were called inactive. Calls come from the whole dose curve; as a rule, active = well fitted curve in the direction sought with a large enough effect; inconclusive = small, poorly fitted or top-dose-only effect, or another doubt; inactive = no such curve, though single readings can be large or run the other way.

Biological target: Polyunsaturated fatty acid lipoxygenase ALOX15 (Homo sapiens) (UniProt P16050)
Sequence (P16050 whole entry, looked up): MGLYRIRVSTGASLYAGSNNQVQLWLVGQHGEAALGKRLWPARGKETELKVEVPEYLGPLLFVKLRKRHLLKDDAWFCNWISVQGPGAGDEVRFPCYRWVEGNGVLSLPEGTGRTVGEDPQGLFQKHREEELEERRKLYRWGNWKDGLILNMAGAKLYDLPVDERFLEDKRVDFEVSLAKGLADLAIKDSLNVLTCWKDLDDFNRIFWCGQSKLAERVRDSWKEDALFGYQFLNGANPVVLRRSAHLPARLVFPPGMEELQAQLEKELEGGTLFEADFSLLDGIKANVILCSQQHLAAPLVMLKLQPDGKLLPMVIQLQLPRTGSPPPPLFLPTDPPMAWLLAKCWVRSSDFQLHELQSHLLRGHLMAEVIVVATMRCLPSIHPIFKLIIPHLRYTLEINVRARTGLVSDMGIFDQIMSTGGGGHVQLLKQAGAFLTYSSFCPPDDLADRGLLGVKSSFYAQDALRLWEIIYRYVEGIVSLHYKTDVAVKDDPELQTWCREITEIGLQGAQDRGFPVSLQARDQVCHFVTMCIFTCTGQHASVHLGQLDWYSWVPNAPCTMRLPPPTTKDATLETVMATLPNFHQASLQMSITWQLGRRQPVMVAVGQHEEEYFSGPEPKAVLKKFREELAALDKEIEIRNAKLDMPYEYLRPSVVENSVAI
Experiment: Counterscreen qHTS for inhibitors of human arachidonate 12S-lipoxygenase (ALOX12): ALOX15 Assay; note: 0% is about no effect
Conditions: purified ALOX15 enzyme activity; series mostly up to 110 µM; activity change, negative = inhibition: at the top concentration
Outline: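 Xylenol orange–ferric complex formation, read as the 573 nm to 405 nm absorbance ratio, tracks product from 50 uM arachidonic acid turned over for 30 min at RT. Enzyme is 40 nM ALOX15, pH 7.5 HEPES buffer, compound-preincubated 15 min.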

Compound | activity change, negative = inhibition
O=C1NCc2ccccc2CC12CCN(Cc1ccccc1OC(F)(F)F)C2 (stereo not drawn) | -5.04%
CN1CC(=O)N(C2CCCNC2)Cc2c(NC3CCC3)ncnc21 (stereo not drawn) | -24.9% [at 146 µM]
O=S1(=O)CCCN1C1CCN(Cc2cccc3ccccc23)CC1 | 5.45% [at 146 µM]
COc1ccc(N2CC3CCC(C2)N3Cc2ccc(-c3cccnc3)cc2)cc1 | -22%
CCCC(=O)N1Cc2ccccc2CC2(CCN(Cc3ccccc3)CC2)C1 | -9.59%
CC(=O)N1CCN(c2ncnc3c2CN(C2CCCNCC2)C(=O)CN3C)CC1 (stereo not drawn) | -3.89%
COc1ccccc1NC1CN(C(=O)OC(C)(C)C)C1 | -12.5% [at 146 µM]
CCOc1ccc(CN2CCC3(Cc4ccccc4CNC3=O)C2)cc1 (stereo not drawn) | -15.1% [at 146 µM]
CN1CC(=O)N(C2CCCNC2)Cc2c(NCCCO)ncnc21 (stereo not drawn) | -25.2% [at 146 µM]
Cc1ccc2nc(C3CCN(Cc4cccs4)CC3)[nH]c(=O)c2c1 | -12.2% [at 146 µM]
COc1ccc(CCNc2ncnc3c2CN(C2CCCNC2)C(=O)CN3C)cc1 (stereo not drawn) | -23%
O=C(O)CCC(=O)N1Cc2ccccc2CC2(CCCN2Cc2cccnc2)C1 (stereo not drawn) | 1.74%
CCC(=O)N1Cc2ccccc2CC2(CCN(CC3CCNCC3)CC2)C1 | -12.4%
O=Cc1cccc(N2CCN(C(=O)c3ccncc3)CC2=O)c1 | -22.8% [at 146 µM]
CC[C@@H](Nc1ncnc2c1CN(C1CCNCC1)C(=O)CN2C)c1ccccc1 | -19.1%
CCN1CCCCC12Cc1ccccc1CN(S(=O)(=O)c1ccccc1)C2 (stereo not drawn) | 0.95%
O=[S+]([O-])(c1ccncc1)c1nnn2c1nc(NCc1ccc(F)cc1)c1ccccc12 | -0.991%
CCOCCNc1ncnc2c1CN(C1CCCNC1)C(=O)CN2C (stereo not drawn) | -28.1%
COc1ccc(C(=O)N2CCc3nc(C4CC4)nc(-c4ccc(Cl)cc4)c3C2)cc1 | -10.3%

Compound | activity change, negative = inhibition
CNCc1ccccc1Cl | -2.81% [at 233 µM]
c1cc(NCCN2CCCC2)ccn1 | -9.88% [at 233 µM]
O=C(NC1CCCC1)c1cc(C2CC2)nc2onc(C3CCCN3)c12 (stereo not drawn) | -4.93% [at 146 µM]
CN1CC(=O)N(C2CCNCC2)Cc2c1ncnc2N(C)Cc1ccc(F)cc1 | -13.5%
COc1cc(OC(F)(F)F)ccc1C(=O)NCc1nnc2n1C(C(=O)O)CC2 (stereo not drawn) | -7.17%
CN1CC(=O)N(C2CCNCC2)Cc2c(NC3CCCCC3)ncnc21 | -5.17%
O=C(N1CCCC1)N1CCN(c2ccc(Cl)nn2)C(=O)C1 | -13.1% [at 146 µM]
CN1CC(=O)N(C2CCCNCC2)Cc2c(NCCc3ccccc3F)ncnc21 (stereo not drawn) | -27.6%
COc1ccc(CNc2ncnc3c2CN(C2CCCNC2)C(=O)CN3C)cc1 (stereo not drawn) | -4.51%
CCc1ccc(CN2CCCC3(Cc4ccccc4CNC3=O)C2)s1 (stereo not drawn) | 11.2% [at 146 µM]
NCc1ccccc1-c1cc(C(F)(F)F)ccc1Cl | -8.37% [at 146 µM]
COc1cccc([S+](=O)([O-])N2CCCC3(CC(c4cccnc4)=NO3)C2)c1 (stereo not drawn) | -25.2%
O=C(c1ccccn1)N1CCc2nc(C3CC3)nc(-c3ccc(Cl)cc3)c2C1 | -1.45%
CC(C)NC(=O)NC1CC2(CCN(C(=O)Cc3ccc(O)cc3)CC2)c2ccccc21 (stereo not drawn) | -18.7%
Cc1ccsc1CN1CCC2(Cc3ccccc3CNC2=O)C1 (stereo not drawn) | 11.6% [at 146 µM]
COCCCNc1nc2c(S(=O)(=O)c3c(C)cc(C)cc3C)nnn2c2ccccc12 | -27.7%
CN1CC(=O)N(C2CCNCC2)Cc2c(NC3CCCCC3O)ncnc21 (stereo not drawn) | -2.53%
CCN1CCC2(Cc3ccccc3CN(C(=O)Cc3ccccc3)C2)C1 (stereo not drawn) | 3.4%
CC(=O)N1CCC2(CC1)CN(C(=O)Cc1csc(N)n1)Cc1ccccc1O2 | -4.11%
